Consider five compounds from PubChem BioAssay (EPA / NIEHS).

For assay [1], the target named is Retinoic acid receptor RXR-alpha (Homo sapiens) (UniProt P19793). Put plainly: ATG_RXRa_TRANS: Attagene TRANS-FACTORIAL HepG2 Assay for human Retinoid X Receptor alpha (RXRa) (AID 2283012; active means hit-call score of the fitted dose curve at least 0.9, where 1 is the maximum). Put shortly: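 Chimeric NR-GAL4 trans-activation in HepG2, 24 h treatment; reporter transcripts quantified by fluorescence on capillary electrophoresis, analysed for upward change from DMSO.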

For assay [2], the target named is human Retinoid X Receptor beta (RXRb), RXRB (gene 6257) (UniProt P28702). The assay can be described thus: ATG_RXRb_TRANS: Attagene TRANS-FACTORIAL HepG2 Assay for human Retinoid X Receptor beta (RXRb) (AID 2283013; active means hit-call score of the fitted dose curve at least 0.9, where 1 is the maximum). The essentials: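 After a 24 h incubation with test chemical, transfected HepG2 cells carrying NR-Gal4 fusions and GAL4-UAS reporter transcription units yield RNA whose reporter cDNA is FAM-labelled, HpaI-cut and sized by capillary electrophoresis; increases over DMSO are scored.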

Read-out in assay [3]: E-selectin (Homo sapiens) (UniProt P16581)
Put plainly: BSK_3C_Eselectin: BioMAP Diversity Plus: 3C Assay for Eselectin Biomarker Activity (AID 2283015).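 On outcome: cell surface E-selectin protein quantified by ELISA 24 h after dosing.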 The conditions noted are these: primary human endothelial cells (HUVEC); actives raise or lower the signal. Put shortly:
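ELISA read-out of E-selectin on endothelial monolayers after 24 h chemical treatment. Human umbilical vein primary cells served as the system, with DMSO defining baseline activity for bidirectional fitting.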

Read-out in assay [4]: Interleukin-1 alpha (IL1a), IL1A (gene 3552)
The assay can be described thus: BSK_BE3C_IL1a: BioMAP Diversity Plus: BE3C Assay for Interleukin-1 alpha (IL1a) Biomarker Activity (AID 2283016). The conditions noted are these: primary human bronchial epithelial cells; actives raise or lower the signal. The essentials:
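Measured in human lung primary bronchial epithelial cells: IL-1a by ELISA at 24 h after dosing, with bidirectional fitting against DMSO.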

Read-out in assay [5]: Monocyte Chemoattractant Protein-1 (MCP1), CCL2 (gene 6347)
Put plainly: BSK_3C_MCP1: BioMAP Diversity Plus: 3C Assay for Monocyte Chemoattractant Protein-1 (MCP1) Biomarker Activity (AID 2283017). The conditions noted are these: primary human endothelial cells (HUVEC); actives raise or lower the signal. The essentials:
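ELISA read-out of MCP-1 from human umbilical vein endothelial cell cultures harvested 24 h post-dosing. Gain or loss of signal was fitted relative to DMSO.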

Read-out in assay [6]: Monocyte Chemoattractant Protein-1 (MCP1), CCL2 (gene 6347)
Put plainly: BSK_4H_MCP1: BioMAP Diversity Plus: 4H Assay for Monocyte Chemoattractant Protein-1 (MCP1) Biomarker Activity (AID 2283018). The conditions noted are these: primary human endothelial cells (HUVEC); actives raise or lower the signal. The essentials: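 Primary human umbilical vein endothelium is exposed to chemical for 24 h before MCP-1 is assayed by ELISA. Concentration-response fitted bidirectionally relative to DMSO.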

Read-out in assay [7]: Human Leukocyte Antigen - DR isotype (HLADR), HLA-DRA (gene 3122)
The assay can be described thus: BSK_3C_HLADR: BioMAP Diversity Plus: 3C Assay for Human Leukocyte Antigen - DR isotype (HLADR) Biomarker Activity (AID 2283019).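 On outcome: ELISA of cell-surface HLA-DR on HUVEC 24 h after dosing.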 The conditions noted are these: primary human endothelial cells (HUVEC); actives raise or lower the signal. The essentials:
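ELISA readout of surface HLA-DR on human umbilical vein endothelium, taken 24 h after chemical treatment. Gain- and loss-of-signal were both fitted relative to DMSO.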

Read-out in assay [8]: Interleukin-8 (IL8), CXCL8 (gene 3576)
Put plainly: BSK_3C_IL8: BioMAP Diversity Plus: 3C Assay for Interleukin-8 (IL8) Biomarker Activity (AID 2283020). The conditions noted are these: primary human endothelial cells (HUVEC); actives raise or lower the signal. The essentials:
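Using DMSO-treated wells as the baseline, bidirectional curve fitting was applied to ELISA-measured IL-8 from human umbilical vein endothelial cultures sampled 24 h after compound addition.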

Read-out in assay [9]: Monokine induced gamma interferon (MIG), CXCL9 (gene 4283)
The assay can be described thus: BSK_3C_MIG: BioMAP Diversity Plus: 3C Assay for Monokine induced gamma interferon (MIG) Biomarker Activity (AID 2283021).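 On AC50: MIG protein level measured by immunoassay in the treated endothelial cultures.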 The conditions noted are these: primary human endothelial cells (HUVEC); actives raise or lower the signal. Put shortly: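 ELISA-measured MIG in dosed HUVEC 3C cultures at 24 h, analysed by bidirectional fitting with DMSO defining baseline activity.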

Assay [10] is described as follows: BSK_3C_SRB: Viability Assessment in the BioMAP Diversity Plus: 3C Assay (AID 2283023).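 Further: fitted both ways against DMSO so a hit may be signal rise or drop.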 The conditions noted are these: primary human endothelial cells (HUVEC). Put shortly:
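Absorbance at 560 nm of sulforhodamine B-stained (0.1%) total protein served as a cytotoxicity readout in human umbilical vein endothelial cells, 24 h after chemical treatment. Signal was fitted bidirectionally relative to DMSO.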

Read-out in assay [11]: Matrix Metallopeptidase 1 (MMP1), MMP1 (gene 4312)
Put plainly: BSK_BE3C_MMP1: BioMAP Diversity Plus: BE3C Assay for Matrix Metallopeptidase 1 (MMP1) Biomarker Activity (AID 2283024). The conditions noted are these: primary human bronchial epithelial cells; actives raise or lower the signal. Put shortly:
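In this multiplexed primary-cell system, human bronchial epithelium received chemicals for 24 h before an ELISA for MMP1. Values reflect bidirectional fits normalised to the DMSO baseline.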

Read-out in assay [12]: Pselectin, SELP (gene 6403)
The assay can be described thus: BSK_4H_Pselectin: BioMAP Diversity Plus: 4H Assay for Pselectin Biomarker Activity (AID 2283026). The conditions noted are these: primary human endothelial cells (HUVEC); actives raise or lower the signal. The essentials: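 Bidirectional fits against DMSO gave the endpoint. Cells: primary human umbilical vein endothelium, chemical-treated for 24 h before ELISA detection of P-selectin.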

Assay [13] can be described thus: BSK_4H_SRB: Viability Assessment in the BioMAP Diversity Plus: 4H Assay (AID 2283027).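 Further: cells exposed to compound for 24 h before staining.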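 On AC50: curves fitted both ways versus DMSO so AC50 may be loss or gain.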 The conditions noted are these: primary human endothelial cells (HUVEC). Put shortly: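 Cytotoxicity read-out in primary human endothelial cells: after 24 h compound exposure, cells were TCA-fixed (10%), stained with 0.1% SRB and absorbance taken at 560 nm. Values fitted in both directions relative to DMSO.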

Assay [14] in a line: BSK_BE3C_SRB: Viability Assessment in the BioMAP Diversity Plus: BE3C Assay (AID 2283028).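 On AC50: fitted both ways so AC50 may mark signal gain or loss versus DMSO.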 The conditions noted are these: primary human bronchial epithelial cells. The essentials: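 Cells (human bronchial epithelial, primary) are treated with chemicals, and after 24 h the parallel cultures are fixed in 10% TCA. These are then stained with 0.1% SRB and read at 560 nm. Gain or loss of signal is fitted relative to DMSO.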

Read-out in assay [15]: Thrombomodulin, THBD (gene 7056)
Put plainly: BSK_3C_Thrombomodulin: BioMAP Diversity Plus: 3C Assay for Thrombomodulin Biomarker Activity (AID 2283029). The conditions noted are these: primary human endothelial cells (HUVEC); actives raise or lower the signal. Put shortly:
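In a multiplexed primary-cell system, human umbilical vein endothelium received chemical and was assayed 24 h later for thrombomodulin by ELISA. Parallel cultures were SRB-stained (0.1% SRB after 10% TCA fixation, read at 560 nm) to flag cytotoxicity.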

Read-out in assay [16]: Urokinase-type plasminogen activator receptor (uPAR), PLAUR (gene 5329)
Put plainly: BSK_4H_uPAR: BioMAP Diversity Plus: 4H Assay for Urokinase-type plasminogen activator receptor (uPAR) Biomarker Activity (AID 2283030). The conditions noted are these: primary human endothelial cells (HUVEC); actives raise or lower the signal. Put shortly: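 Cell-surface uPAR ELISA signal, measured 24 h after dosing human umbilical vein endothelial cells, was analyzed with bidirectional fitting relative to DMSO. Parallel SRB staining of total protein tracked overt cytotoxicity.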

Read-out in assay [17]: Vascular endothelial growth factor receptor 2 (Homo sapiens) (UniProt P35968)
The assay can be described thus: BSK_4H_VEGFRII: BioMAP Diversity Plus: 4H Assay for Vascular endothelial growth factor receptor 2 (VEGFR2) Biomarker Activity (AID 2283031).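 On AC50: cell-surface VEGFR2 protein level quantified by ELISA.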 The conditions noted are these: primary human endothelial cells (HUVEC); actives raise or lower the signal. The essentials: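 ELISA read-out of VEGFRII in primary human umbilical vein endothelium, taken 24 h after chemical treatment. Responses are expressed relative to DMSO, with bidirectional fitting.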

In assay [18] the target is human Vitamin D Receptor (VDR), VDR (gene 7421) (UniProt P11473). The assay can be described thus: ATG_VDR_TRANS: Attagene TRANS-FACTORIAL HepG2 Assay for human Vitamin D Receptor (VDR) (AID 2283022; active means hit-call score of the fitted dose curve at least 0.9, where 1 is the maximum). The essentials:
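Steps: transfect HepG2 with GAL4-UAS-driven reporter constructs; dose compounds 24 h; isolate RNA, reverse-transcribe, PCR-amplify with 6-FAM-labelled primer extension and HpaI digestion; quantify fragments by capillary electrophoresis relative to DMSO.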

The nature of assay [19]: BSK_3C_Vis: BioMAP Diversity Plus: 3C Assay for Morphology Visualization (AID 2283025).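 Further: light microscopy image of cell morphology used as background control; fitted both ways so gain or loss versus DMSO counts.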 The conditions noted are these: primary human endothelial cells (HUVEC). The essentials: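 Light-microscopy morphology readout, 24 h exposure, human primary umbilical vein endothelium; analysed relative to DMSO with bidirectional fitting.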
Assay [20] addresses human Thyroid Receptor alpha (THRa1), THRA (gene 7067) (UniProt P10827). The assay can be described thus: ATG_THRa1_TRANS: Attagene TRANS-FACTORIAL HepG2 Assay for human Thyroid Receptor alpha (THRa1) (AID 2283014; active means hit-call score of the fitted dose curve at least 0.9, where 1 is the maximum). Put shortly: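 Reporter transcript induction, read by capillary electrophoresis of 6-FAM-labelled RT-PCR products, reflects activity of a transfected THRa1-Gal4 fusion in HepG2 liver cells. Cells were dosed for 24 h; activity was fitted in the positive direction against DMSO.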

Values joined by “and” are separate entries in the source; they are usually repeats but may differ in a detail not shown here. Identical values can stand only once. Results filed as inconclusive are left out. The source holds several records for some structures; these can differ, active in one and inactive in another. Active and inactive are the calls of the source. How the source made its calls, unless noted: active means hit-call score of the fitted dose curve at least 0.9, where 1 is the maximum; inactive means score below 0.9.

Chain of Retinoic acid receptor RXR-alpha (Homo sapiens) (P19793 whole entry, looked up, the tested form may be a part): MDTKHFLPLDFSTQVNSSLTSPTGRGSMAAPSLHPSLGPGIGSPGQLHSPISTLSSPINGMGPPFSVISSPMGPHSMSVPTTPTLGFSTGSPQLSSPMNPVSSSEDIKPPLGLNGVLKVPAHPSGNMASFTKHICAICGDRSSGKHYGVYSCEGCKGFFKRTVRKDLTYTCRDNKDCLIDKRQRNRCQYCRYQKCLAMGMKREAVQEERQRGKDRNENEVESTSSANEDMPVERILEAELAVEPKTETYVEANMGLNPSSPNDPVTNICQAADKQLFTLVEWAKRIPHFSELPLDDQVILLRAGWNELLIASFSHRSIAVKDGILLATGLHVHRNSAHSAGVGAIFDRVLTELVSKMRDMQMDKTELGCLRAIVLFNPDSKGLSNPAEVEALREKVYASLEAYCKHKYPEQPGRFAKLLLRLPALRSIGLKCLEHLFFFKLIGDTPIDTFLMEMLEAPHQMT
Chain of E-selectin (Homo sapiens) (P16581 whole entry, looked up): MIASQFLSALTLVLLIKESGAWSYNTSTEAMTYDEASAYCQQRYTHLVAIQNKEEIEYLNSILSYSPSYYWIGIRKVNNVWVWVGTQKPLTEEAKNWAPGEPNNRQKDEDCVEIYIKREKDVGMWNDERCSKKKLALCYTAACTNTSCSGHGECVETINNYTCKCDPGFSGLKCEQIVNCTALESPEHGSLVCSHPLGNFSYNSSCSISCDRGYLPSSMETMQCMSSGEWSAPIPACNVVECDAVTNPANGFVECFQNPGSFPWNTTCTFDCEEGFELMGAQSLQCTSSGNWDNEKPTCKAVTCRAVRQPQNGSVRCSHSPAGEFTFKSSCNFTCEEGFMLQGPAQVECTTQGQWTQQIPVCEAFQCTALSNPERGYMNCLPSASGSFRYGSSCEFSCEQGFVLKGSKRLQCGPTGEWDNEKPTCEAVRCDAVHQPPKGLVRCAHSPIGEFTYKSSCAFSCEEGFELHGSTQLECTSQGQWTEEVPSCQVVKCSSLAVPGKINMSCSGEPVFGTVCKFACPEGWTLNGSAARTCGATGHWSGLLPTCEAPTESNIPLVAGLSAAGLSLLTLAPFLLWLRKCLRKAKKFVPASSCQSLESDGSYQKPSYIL
Chain of human Vitamin D Receptor (VDR), VDR (gene 7421) (P11473 whole entry, looked up, the tested form may be a part): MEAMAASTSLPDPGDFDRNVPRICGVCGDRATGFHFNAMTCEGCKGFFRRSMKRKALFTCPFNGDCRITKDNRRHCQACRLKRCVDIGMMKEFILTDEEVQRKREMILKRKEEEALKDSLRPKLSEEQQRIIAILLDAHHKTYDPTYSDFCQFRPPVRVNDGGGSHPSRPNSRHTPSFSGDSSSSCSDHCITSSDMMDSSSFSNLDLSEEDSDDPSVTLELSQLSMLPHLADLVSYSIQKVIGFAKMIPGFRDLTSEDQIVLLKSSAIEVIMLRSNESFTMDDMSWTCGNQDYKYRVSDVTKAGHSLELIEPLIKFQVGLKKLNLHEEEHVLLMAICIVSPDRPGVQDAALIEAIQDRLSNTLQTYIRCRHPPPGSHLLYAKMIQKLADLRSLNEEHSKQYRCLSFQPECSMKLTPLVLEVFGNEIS
Chain of human Retinoid X Receptor beta (RXRb), RXRB (gene 6257) (P28702 whole entry, looked up, the tested form may be a part): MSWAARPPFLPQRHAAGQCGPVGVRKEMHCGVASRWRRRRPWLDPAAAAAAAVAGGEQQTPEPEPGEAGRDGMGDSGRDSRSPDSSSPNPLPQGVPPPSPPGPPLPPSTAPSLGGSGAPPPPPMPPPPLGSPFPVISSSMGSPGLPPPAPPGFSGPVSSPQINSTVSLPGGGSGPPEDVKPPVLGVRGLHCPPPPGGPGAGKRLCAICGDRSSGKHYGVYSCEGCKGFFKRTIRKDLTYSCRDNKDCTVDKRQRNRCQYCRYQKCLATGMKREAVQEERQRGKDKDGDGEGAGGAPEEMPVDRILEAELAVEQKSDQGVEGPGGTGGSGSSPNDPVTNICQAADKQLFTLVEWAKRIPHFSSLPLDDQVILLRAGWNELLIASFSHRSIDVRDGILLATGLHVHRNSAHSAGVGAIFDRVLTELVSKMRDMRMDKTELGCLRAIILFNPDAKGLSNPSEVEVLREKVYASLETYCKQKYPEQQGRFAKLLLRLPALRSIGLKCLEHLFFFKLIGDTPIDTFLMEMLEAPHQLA
Chain of human Thyroid Receptor alpha (THRa1), THRA (gene 7067) (P10827 whole entry, looked up, the tested form may be a part): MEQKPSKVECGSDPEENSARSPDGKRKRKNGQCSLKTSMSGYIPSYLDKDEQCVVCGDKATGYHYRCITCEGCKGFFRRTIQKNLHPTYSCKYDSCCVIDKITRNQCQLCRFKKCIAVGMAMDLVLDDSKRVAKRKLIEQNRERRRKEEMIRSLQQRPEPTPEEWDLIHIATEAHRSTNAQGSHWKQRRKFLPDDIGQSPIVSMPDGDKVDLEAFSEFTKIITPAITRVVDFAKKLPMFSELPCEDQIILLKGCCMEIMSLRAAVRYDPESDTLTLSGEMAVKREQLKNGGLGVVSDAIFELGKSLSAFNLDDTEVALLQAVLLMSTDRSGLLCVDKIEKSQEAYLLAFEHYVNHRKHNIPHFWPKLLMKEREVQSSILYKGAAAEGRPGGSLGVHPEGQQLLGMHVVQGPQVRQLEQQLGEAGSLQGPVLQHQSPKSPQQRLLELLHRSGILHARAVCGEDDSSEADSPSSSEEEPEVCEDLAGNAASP

Regarding `O=CN1CCOCC1`, the compound was classed as inactive in assay [1], in assay [2], in assay [3], in [4], in assay [5] and in assay [6]. Moreover, the outcome in assay [7], in assay [8], in [9], in assay [10], in [11] and in [12] was inactive. Moreover, the outcome in [13], in assay [14], in [15], in [16] and in [17] was inactive.

For the compound `O=C1OC2(c3ccccc31)c1ccc(O)c(Br)c1Oc1c2ccc(O)c1Br`, the outcome in [1], in [2], in assay [9], in assay [18], in assay [10] and in [11] was inactive. Also, the result in assay [13] and in assay [14] was inactive. Further, the AC50 (as a rule, the concentration at which the activity in the assay is half-maximal) was 24.7 µM (active) in [3]; 9.21 µM (active) in [4]; 20 µM (active) in assay [5]; 25.4 µM (active) in assay [6]; 20 µM (active) in [7]; 24.4 µM (active) in assay [8]. The AC50 was 37.5 µM (active) in [19]; 20 µM (active) in assay [12]; 20 µM (active) in assay [15]; 20 µM (active) in [16]; 13.7 µM (active) in [17].

As to `Nc1c(Cl)cc(Cl)cc1[N+](=O)[O-]`, the outcome in assay [1], in [2], in assay [20] and in assay [18] was inactive.

As to `C[C@H](CCC(=O)NCC(=O)O)[C@H]1CC[C@H]2[C@@H]3[C@H](O)C[C@@H]4C[C@H](O)CC[C@]4(C)[C@H]3C[C@H](O)[C@]12C`, the compound was classed as inactive in assay [1], in assay [2] and in assay [18]. Further, the AC50 in assay [20] was 68.7 µM (active).

As for `CC1(C)CCC[C@]2(C)[C@H]3CCO[C@]3(C)CC[C@@H]12`, the compound was called inactive in assay [1], in assay [2], in assay [6], in assay [9], in assay [18] and in assay [11]. In addition, the result in [12], in assay [14], in assay [16] and in assay [17] was inactive. Besides, the AC50 in assay [3] was 36.9 µM (active) and 34.3 µM (active); in assay [4], 28.7 µM (active) and 29.6 µM (active); in assay [5], 26.4 µM (active) and 34.5 µM (active); in assay [7], 33.8 µM (active) and 34.7 µM (active); in assay [8], 31.5 µM (active) and 35.4 µM (active); in assay [9] it was 34.9 µM (active). In addition, the AC50 is 34.9 µM (active) and 39.2 µM (active) in [10]; 33.4 µM (active) in assay [12]; 32.1 µM (active) and 33.9 µM (active) in assay [13]; 30 µM (active) in assay [14]; 14.6 µM (active) and 17.3 µM (active) in assay [15]; 34.2 µM (active) in [16]. In assay [17], the AC50 was 31.9 µM (active).
